# Only some compounds are listed: those with a hit (about 0.47% of all), similar ones and a draw of the others.
# UDG counterscr – counter-screen for AID inhibitors: uracil-DNA glycosylase inhibition; FRET deamination/UDG coupled assay, UDG read, 4 h; Potency, µM (top dose mostly 115 µM), for the others: at the highest dose activity change, negative = inhibition, actives largely listed as inhibitors; actives 0.14% (n = 91,000); AID 1347430; note: nearly all actives have a fitted effect of over 65% in size
# AID inhibitor – activation induced cytidine deaminase inhibition | Q9GZX7 | AID deamination FRET fluorescence, UDG-coupled, 4 h | Potency, µM (highest dose often 115 µM), usual class: inhibitors | actives 0.32% (n = 91,000); note: nearly all actives have a fitted effect of over 25% in size
# Target sequence (Q9GZX7 whole entry, looked up): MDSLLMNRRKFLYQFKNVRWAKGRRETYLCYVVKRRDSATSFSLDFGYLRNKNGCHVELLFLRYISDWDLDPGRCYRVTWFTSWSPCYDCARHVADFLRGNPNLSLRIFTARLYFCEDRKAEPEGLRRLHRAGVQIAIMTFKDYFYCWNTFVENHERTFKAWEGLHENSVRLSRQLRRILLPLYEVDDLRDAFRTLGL
# An asterisk follows results filed as active; i = inactive; ? = inconclusive; [ ] = remark or other dose. Calls come from the whole dose curve; as a rule, active = well fitted curve in the direction sought with a large enough effect; inconclusive = small, poorly fitted or top-dose-only effect, or another doubt; inactive = no such curve, though single readings can be large; an effect the other way counts as inactive or inconclusive. % is set by controls: 0 for no effect and ±100 for the full control effect; potency is the fitted concentration of half-maximal effect.
SMILES,UDG counterscr,AID inhibitor
COc1cccc2cc(-c3cc(=O)oc4cc(OC(=O)N5CCOCC5)ccc34)c(=O)oc12,2.8%,?
O=C(O)CCCCCCCC(=O)O,7.1%,i
CC(C)(C)c1ccc(-c2nc(SCCCOc3ccccc3)n3[nH]c(=O)cc3n2)cc1,-16.2%,79.4µM*
COc1ccc(NC(=O)CN(Cc2ccccc2)S(=O)(=O)c2ccc(C)cc2)cc1Cl,89.1µM*,i
CCCn1c(C(O)(c2nc3ccccc3n2CCC)C(F)(F)F)nc2ccccc21,-0.5%,i
COc1cccc(Cn2cc(C(=O)c3ccc(Cl)cc3)c(=O)c3ccccc32)c1,-14.9%,28.2µM*
CC(=O)N1CCc2c(sc3c2c(=O)n(-c2ccccc2Cl)c(=O)n3Cc2cccc(C)c2)C1,?,35.5µM*
Cn1c(CC(=O)Nc2ccc(Cl)cc2)nnc1SCC(=O)NC12CC3CC(CC(C3)C1)C2,?,i
C=CCc1ccccc1OCCSc1nc(-c2ccc(C(C)(C)C)cc2)nc2cc(=O)[nH]n12,-23.3%,?
CN(Cc1ccc(Br)cc1)C(=O)Cn1nnn(-c2cccs2)c1=O,-10.6%,i
CC1=C(C(=O)Nc2ccccc2C)C(c2ccc(C(C)(C)C)cc2)NC(=S)N1 (stereo unspecified),-0.3%,i
CC1CCCCN1S(=O)(=O)c1cc2c3c(c1)CC(=O)N3CCC2 (stereo unspecified),89.1µM*,?
CCCCOc1c(Cl)cc(C(=O)N(Cc2ccc(C)o2)C2CCS(=O)(=O)C2)cc1Cl (stereo unspecified),89.1µM*,?
Cn1c(Cl)c(C=O)c2ccccc21,0.7%,i
Cc1nc2nc(N(Cc3ccccc3)C(=O)c3ccco3)[nH]n2c(=O)c1Cc1ccccc1Cl,-0.4%,?
O=[N+]([O-])c1ccc(C=Nc2cccc3ccccc23)cc1,-6.9%,i
COc1ccc(-n2c(=O)c3c4c(sc3n(Cc3ccccc3C)c2=O)CCCC4)c(OC)c1,-18.9%,?
O=C1C(SCCO)=C(SCCO)C(=O)c2ccccc21,-10.3%,11.2µM*
Cc1ccc(CNC(=O)c2ccc3nc(N4CCCCC4)sc3c2)cc1,-8.6%,i
Cc1cccc(N(CC(=O)NCCc2ccccc2)S(=O)(=O)c2ccccc2)c1C,3.0%[57.5 µM],i
Cc1cccc(NC(=O)COC(=O)c2cc(C)nc3ccccc23)c1,-1.1%,i
CCOC(=O)c1cccc(Nc2nc(C(=O)OCC)nc3ccccc23)c1,6.9%,i
COC(=O)c1ccc(OC)cc1OCc1ccc(C#N)cc1,1.6%,i
N#Cc1ccc(COc2ccc(Cl)cc2Br)cc1,-9.2%,i
Cc1ccc(CNC(=O)c2c[nH]n3c(=O)c(Cc4ccc(F)cc4Cl)c(C)nc23)cc1,-7.2%,70.8µM*
SMILES,UDG counterscr,AID inhibitor
CC(=O)Oc1ccc(CC(=O)Nc2ccc(O)c(-c3nc4ccccc4o3)c2)cc1,3.2%,i
Cc1ccc(C)c(OCCn2c(C3CC(=O)N(Cc4ccc(F)cc4)C3)nc3ccccc32)c1 (stereo unspecified),79.4µM*,28.2µM*
CCOC(=O)c1cnc2ccc(C(=O)OC)cc2c1Nc1ccc(OCC)cc1,-9.5%,i
N#Cc1c(N)c(C(=O)c2ccc3c(c2)OCCO3)n2c1CCC2,-6.4%,i
COc1ccc(NC(=O)CCS(=O)(=O)c2nc(-c3cccs3)cc(C(F)(F)F)n2)cc1,-6.5%,i
CC(C)Oc1ccc(CNC(=O)C2CCCCN2S(=O)(=O)c2ccc(F)cc2)cc1 (stereo unspecified),89.1µM*,?
Cc1cc(C)n(-c2nc3ccccc3nc2N2CCN(S(=O)(=O)c3ccc4ccccc4c3)CC2)n1,89.1µM*,i
Cn1c(=O)c2c(-c3ccccc3)n3c(c2n(C)c1=O)C(c1cc(Cl)ccc1O)Nc1ccccc1-3 (stereo unspecified),?,i
COc1ccc(CC(=O)Nc2ccc3nc(Nc4cccc(Cl)c4)cc(C)c3c2)cc1,-10.0%,i
CCn1cc(S(=O)(=O)c2ccc(C)cc2C)c(=O)c2cc(F)c(N3CCCC3)cc21,?,22.4µM*
CCc1ccc(CNC(=O)C(CC)n2nc(C)c3c(C)n(-c4ccccc4)nc3c2=O)cc1 (stereo unspecified),-20.2%,70.8µM*
CCc1ccccc1N1CC(c2nc3ccccc3n2CCC2CCCCC2)CC1=O (stereo unspecified),79.4µM*,?
Cc1ccc2nc(CN3CCN(S(=O)(=O)c4ccccc4)CC3)oc2c1,12.1%,i
Cc1ccc(S(=O)(=O)NCC(c2cccs2)N(C)C)s1 (stereo unspecified),5.9%,i
Cc1cccc(N2CCN(c3ncnc4onc(-c5ccc(F)cc5)c34)CC2C)c1 (stereo unspecified),79.4µM*,?
CN1CCN(CCNC(=O)c2cnn(-c3cccc(Cl)c3)c2C2CCN(C(=O)OC(C)(C)C)CC2)CC1,-16.0%,i

# Source: PubChem BioAssay (National Center for Advancing Translational Sciences (NCATS))
